Results from PubChem BioAssay AID1159580 (chemical genetic matrix, 2015).
Out of some 5,500 compounds screened, about 2,000 (36%) were called active. Not shown: some 18% with an inconclusive outcome. Cut-off read from the data, not from the text of the source: active = normalized growth mostly below about 0.91 (no sharp cut-off); inconclusive = no clear call, values can overlap the other calls; inactive = mostly above about 0.92. The list shows a part of the results.

Assay: chemical genetic growth profiling, strain panel (AID 1159580);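 note: tested at 20 µM; growth read once vehicle control cultures reached saturation at 30 °C; 1 = growth at the plate median or of vehicle wells; lower values mean less growth of the strain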
Conditions: growth OD

Measured: normalized growth

CCCCOc1cc(C(=O)NCCN(CC)CC)c2ccccc2n1
inactive: S. cerevisiae deletion strains, locus YJR075W, strain HOC1, hits give low values 0.999 | S. cerevisiae deletion strains, locus YKL009W, strain mrt4, hits give low values 1 | S. cerevisiae deletion strains, locus YKL068W, hits give low values 0.994 | S. cerevisiae deletion strains, locus YKL085W, strain MDH1 (second series), hits give low values 0.989 | S. cerevisiae deletion strains, locus YKL085W, strain MDH1, hits give low values 0.989 | S. cerevisiae deletion strains, locus YKL160W, strain elf1, hits give low values 0.964 | S. cerevisiae deletion strains, locus YKR001C, strain vps1, hits give low values 1.01 | S. cerevisiae deletion strains, locus YKR026C, strain gcn3, hits give low values 0.962 | S. cerevisiae deletion strains, locus YKR091W, strain srl3, hits give low values 0.973 | S. cerevisiae deletion strains, locus YLL001W, strain dnm1, hits give low values 0.939 | S. cerevisiae deletion strains, locus YLL026W, hits give low values 0.981 | S. cerevisiae deletion strains, locus YLL041C, strain sdh2, hits give low values 0.956 | S. cerevisiae deletion strains, locus YLR027C, strain aat2, hits give low values 0.97 | S. cerevisiae deletion strains, locus YLR039C, strain RIC1, hits give low values 1.13 | S. cerevisiae deletion strains, locus YLR058C, strain SHM2, hits give low values 1.01 | S. cerevisiae deletion strains, locus YLR102C, strain apc9, hits give low values 0.99 | S. cerevisiae deletion strains, locus YLR113W, strain HOG1, hits give low values 1.02 | S. cerevisiae deletion strains, locus YLR221C, strain rsa3, hits give low values 1.02 | S. cerevisiae deletion strains, locus YLR258W, strain gsy2, hits give low values 1 | S. cerevisiae deletion strains, locus YLR262C, strain YPT6 (second series), hits give low values 0.956 | S. cerevisiae deletion strains, locus YLR262C, strain YPT6, hits give low values 1.14 | S. cerevisiae deletion strains, locus YLR268W, strain sec22, hits give low values 1 | S. cerevisiae deletion strains, locus YLR320W, strain mms22, hits give low values 1.02 | S. cerevisiae deletion strains, locus YLR330W, strain CHS5, hits give low values 1.01 | S. cerevisiae deletion strains, locus YLR342W, strain FKS1 (second series), hits give low values 1.02 | S. cerevisiae deletion strains, locus YLR342W, strain FKS1, hits give low values 0.957 | S. cerevisiae deletion strains, locus YLR357W, strain rsc2, hits give low values 0.94 | S. cerevisiae deletion strains, locus YLR370C, strain arc18, hits give low values 0.971 | S. cerevisiae deletion strains, locus YLR371W, strain rom2, hits give low values 0.99 | S. cerevisiae deletion strains, locus YLR384C, strain iki3, hits give low values 0.959 | S. cerevisiae deletion strains, locus YLR418C, strain cdc73, hits give low values 0.984 | S. cerevisiae deletion strains, locus YML016C, strain PPZ1, hits give low values 1.01 | S. cerevisiae deletion strains, locus YML032C, strain rad52, hits give low values 0.989 | S. cerevisiae deletion strains, locus YML120C, strain ndi1, hits give low values 0.969 | S. cerevisiae deletion strains, locus YML124C, strain tub3, hits give low values 0.994 | S. cerevisiae deletion strains, locus YMR058W, strain fet3, hits give low values 0.968 | S. cerevisiae deletion strains, locus YMR078C, strain ctf18, hits give low values 0.991 | S. cerevisiae deletion strains, locus YMR125W, strain sto1, hits give low values 0.931 | S. cerevisiae deletion strains, locus YMR129W, hits give low values 0.982 | S. cerevisiae deletion strains, locus YMR205C, strain PFK2, hits give low values 0.972 | S. cerevisiae deletion strains, locus YMR223W, strain ubp8, hits give low values 0.987 | S. cerevisiae deletion strains, locus YMR231W, strain pep5, hits give low values 0.96 | S. cerevisiae deletion strains, locus YMR263W, strain SAP30, hits give low values 1 | S. cerevisiae deletion strains, locus YMR307W, strain GAS1, hits give low values 1.1 | S. cerevisiae deletion strains, locus YNL067W, strain RPL9B, hits give low values 0.995 | S. cerevisiae deletion strains, locus YNL071W, strain lat1, hits give low values 0.985 | S. cerevisiae deletion strains, locus YNL128W, strain TEP1, hits give low values 1 | S. cerevisiae deletion strains, locus YNL153C, strain GIM3, hits give low values 0.994 | S. cerevisiae deletion strains, locus YNL183C, strain NPR1, hits give low values 0.975 | S. cerevisiae deletion strains, locus YNL209W, strain ssb2, hits give low values 0.985 | S. cerevisiae deletion strains, locus YNL233W, strain BNI4, hits give low values 0.997 | S. cerevisiae deletion strains, locus YNL248C, strain rpa49, hits give low values 0.979 | S. cerevisiae deletion strains, locus YNL250W, strain rad50, hits give low values 0.996 | S. cerevisiae deletion strains, locus YNL271C, strain bni1, hits give low values 0.991 | S. cerevisiae deletion strains, locus YNL298W, strain CLA4, hits give low values 0.998 | S. cerevisiae deletion strains, locus YNL307C, strain MCK1, hits give low values 0.984 | S. cerevisiae deletion strains, locus YNL322C, strain KRE1 (second series), hits give low values 0.951 | S. cerevisiae deletion strains, locus YNL322C, strain KRE1, hits give low values 1 | S. cerevisiae deletion strains, locus YNR049C, strain mso1, hits give low values 0.967 | S. cerevisiae deletion strains, locus YNR052C, strain pop2, hits give low values 0.985 | S. cerevisiae deletion strains, locus YOL012C, strain htz1 0.896 | S. cerevisiae deletion strains, locus YOL147C, strain pex11, hits give low values 0.998 | S. cerevisiae deletion strains, locus YOR001W, strain rrp6, hits give low values 0.935 | S. cerevisiae deletion strains, locus YOR061W, strain CKA2, hits give low values 1.01 | S. cerevisiae deletion strains, locus YOR069W, strain VPS5, hits give low values 1 | S. cerevisiae deletion strains, locus YOR070C, strain gyp1, hits give low values 0.991 | S. cerevisiae deletion strains, locus YOR080W, strain dia2, hits give low values 0.962 | S. cerevisiae deletion strains, locus YOR083W, strain WHI5, hits give low values 0.967 | S. cerevisiae deletion strains, locus YOR106W, strain vam3, hits give low values 0.966 | S. cerevisiae deletion strains, locus YOR136W, strain idh2, hits give low values 0.998 | S. cerevisiae deletion strains, locus YOR144C, strain elg1, hits give low values 0.992 | S. cerevisiae deletion strains, locus YOR184W, strain ser1, hits give low values 0.995 | S. cerevisiae deletion strains, locus YOR231W, strain MKK1, hits give low values 1.03 | S. cerevisiae deletion strains, locus YOR265W, strain rbl2, hits give low values 0.976 | S. cerevisiae deletion strains, locus YOR270C, strain vph1, hits give low values 0.933 | S. cerevisiae deletion strains, locus YOR290C, strain snf2, hits give low values 0.977 | S. cerevisiae deletion strains, locus YOR316C, strain cot1, hits give low values 0.996 | S. cerevisiae deletion strains, locus YPL051W, strain arl3, hits give low values 0.989 | S. cerevisiae deletion strains, locus YPL055C, strain LGE1, hits give low values 1.02 | S. cerevisiae deletion strains, locus YPL078C, strain atp4, hits give low values 0.936 | S. cerevisiae deletion strains, locus YPL106C, strain sse1, hits give low values 0.921 | S. cerevisiae deletion strains, locus YPL240C, strain hsp82, hits give low values 0.962 | S. cerevisiae deletion strains, locus YPL256C, strain CLN2, hits give low values 1.01 | S. cerevisiae deletion strains, locus YPR119W, strain clb2, hits give low values 0.994 | S. cerevisiae deletion strains, locus YPR141C, strain kar3, hits give low values 1 | S. cerevisiae deletion strains, locus YPR163C, strain tif3, hits give low values 1 | S. cerevisiae deletion strains, locus YPR167C, strain met16, hits give low values 0.986 | S. cerevisiae deletion strains, strain wtn01, hits give low values 1.02 | S. cerevisiae strains, strain wild type, hits give low values 1
